Shown is part of a subset that was picked to be rich in hits.
FH mod: Identification of activators of human fumarate hydratase by quantitative high-throughput screening | Fumarate hydratase, mitochondrial (Homo sapiens), P07954 | FH coupled MDH/diaphorase resazurin fluorescence, 15 min | Potency, µM (titrated, usually from 79.9 µM), for the others: at the highest dose activity change, negative = inhibition, actives largely listed as inhibitors | 0.22% of 54,000 active | AID 1347055, 2019; further: the screen sought activators but most active calls are inhibition curves; nearly all actives have a fitted effect of over 45% in size
Target sequence (P07954 whole entry, looked up): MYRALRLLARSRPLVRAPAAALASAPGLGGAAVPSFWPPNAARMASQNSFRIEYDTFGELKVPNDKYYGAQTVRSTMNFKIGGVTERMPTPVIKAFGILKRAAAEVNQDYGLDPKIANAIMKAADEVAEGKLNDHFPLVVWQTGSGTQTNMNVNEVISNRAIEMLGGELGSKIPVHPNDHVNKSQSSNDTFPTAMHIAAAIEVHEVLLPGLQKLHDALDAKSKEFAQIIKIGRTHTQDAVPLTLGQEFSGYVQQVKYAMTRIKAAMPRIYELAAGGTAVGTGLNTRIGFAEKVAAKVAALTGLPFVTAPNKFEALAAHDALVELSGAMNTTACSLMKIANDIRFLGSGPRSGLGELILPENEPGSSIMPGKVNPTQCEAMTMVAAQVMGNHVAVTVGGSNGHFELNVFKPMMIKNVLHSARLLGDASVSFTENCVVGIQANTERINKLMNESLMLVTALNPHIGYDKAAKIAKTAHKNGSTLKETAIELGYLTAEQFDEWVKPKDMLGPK
p53null 32C tox: p53 null cell cytotoxicity, permissive temperature. H1299-neo p53 null cells, ATP luminescence, 24 h, 32C. Potency, µM (series often up to 46.1 µM), for inactives: at the highest dose activity change, negative = cytotoxicity, most hits filed as cytotoxic. 0.62% of 55,000 active. AID 903;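 further: 0% = DMSO only and -100% = full killing by 100 µM tamoxifen; nearly all actives have a fitted effect of over 55% in size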
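Luminescent ATP readout gave cell viability of p53-null H1299-neo cells after a 24 h compound exposure at the permissive 32C. Titrations ran up to 46 uM, and AC50s were fitted with the standard Hill equation.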
p53null 39C kill: selectivity test: cytotoxicity in p53 null cells, nonpermissive temperature. AID 904. H1299 p53-null (neo) cells, 39C, ATPlite viability, 24 h. 0.97% of 55,000 active. Potency, µM (highest dose often 46.1 µM), for inactives: top-dose activity, negative = cell killing, usual class: cytotoxic;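 further: 0% = DMSO only and -100% = full killing by 100 µM tamoxifen; nearly all actives have a fitted effect of over 50% in size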
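Following overnight plating at 37C (600 cells/well), H1299-neo or H1299-p53A138V cells are dosed up to 46 uM. Incubation lasts 24 hr at 39C before ATP detection.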
NTMT1 inhibitor: inhibitors of human N-terminal methyltransferase NTMT1; Q9BV86; NTMT1 MTase-Glo SAH luminescence, purified enzyme; Potency, µM (top dose mostly 114 µM), without a hit: top-dose activity change, negative = inhibition, most hits filed as inhibitors; 2.5% of 59,000 active; AID 1645870;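 further: plate controls were DMSO vehicle for no effect and no enzyme for full effect; nearly all actives have a fitted effect of over 65% in size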
Target sequence (Q9BV86 whole entry, looked up): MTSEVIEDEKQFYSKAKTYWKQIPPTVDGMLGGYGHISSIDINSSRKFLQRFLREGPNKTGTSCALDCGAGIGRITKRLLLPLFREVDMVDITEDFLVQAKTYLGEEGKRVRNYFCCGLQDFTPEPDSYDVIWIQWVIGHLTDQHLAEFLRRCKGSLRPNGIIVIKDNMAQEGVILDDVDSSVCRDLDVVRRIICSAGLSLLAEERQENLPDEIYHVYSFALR
OvCa metastasis: inhibitors of ovarian cancer cell adhesion and invasion in omental model; SKOV3ip1-GFP adhesion/invasion on 3D omental model, fluorescence; Potency, µM (series often up to 45.8 µM), for inactives: top-dose activity change, negative = inhibition, most hits filed as inhibitors; 0.1% of 46,000 active; AID 1963576;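 further: plate controls were DMSO wells for no effect and tomatine positive control wells for full effect; nearly all actives have a fitted effect of over 65% in size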
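qHTS, 4-pt dose (0.36-46 umol/L); SKOV3ip1-GFP, 1,200 cells/well, no FBS; primary omental fibroblast/mesothelial co-culture 48 h pre-grown; 2 h RT + 16 h 37 C; PBS wash, 4% PFA; GFP count 488/509 nm.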
* marks the source's active call; other numbers are inactive results; i = inactive; ? = inconclusive; · = not tested or not shown; ! = not active in a repeat; [ ] = dose if it differs, or a comment. The call rests on the fitted dose curve; in most records, active means well fitted curve in the direction sought with a large enough effect; inconclusive means small, poorly fitted or top-dose-only effect, or another doubt; inactive means no such curve, though single readings can be large; an effect the other way counts as inactive or inconclusive. Unless noted, on the % scale 0 is the no-effect control and ±100 the full control effect; potency means the concentration at half of the fitted maximal effect.

SMILES	FH mod	p53null 32C tox	p53null 39C kill	NTMT1 inhibitor	OvCa metastasis
CCCCCCCCc1ccc(CCC(N)(CO)CO)cc1	7%	·	·	45µM*!	-22%
Nc1ccc(-c2nnc(NC(=O)Nc3ccc(Cl)c(Cl)c3)s2)cc1	·	·	·	-5%	·
O=C(Nc1ccccc1-c1cn2c(CN3CCNCC3)csc2n1)c1cnc2ccccc2n1	?	·	·	3.5µM*!	-15%
O=S(=O)(Nc1cccc(-c2ccc(N3CCCCCC3)nn2)c1)c1ccc(F)cc1	·	-27%	-13%	·	-14%
O=c1oc2cc(O)ccc2cc1-c1nnc(Nc2ccccc2F)s1	-1%	?	?	50µM*	?
CCCCN1C(=O)C(O)(CC(=O)c2ccc(C(C)(C)C)cc2)c2ccccc21 (centres undefined)	?	56%	20µM*	4%	-12%
Clc1ccc2c(c1)NC(c1ccncc1)=NC(c1cccs1)=N2	-9%	3%	-13%	?	3%
OCC(CO)(CO)NCC(O)Cn1c2ccc(Cl)cc2c2cc(Cl)ccc21 (centres undefined)	-14%	·	·	22µM*	·
CC1=C(C(=O)Nc2ccon2)C(c2nn(C)cc2Cl)N=C(Nc2nc3ccccc3o2)N1 (centres undefined)	·	·	·	15%	·
Cc1ccc(NC(=O)c2c(NC(=O)C(F)(F)F)sc3c2CCCCC3)cc1	?	?	?	-25%	i
[2H]C([2H])([2H])C(O)([C@@H](C)/C=C/[C@@H](C)[C@H]1CC[C@H]2/C(=C/C=C3C[C@@H](O)C[C@H](O)C3)CCC[C@]12C)C([2H])([2H])[2H]	·	·	·	7%	·
CNc1nc(C)nc(N[C@H]2CCC[C@@H](C(=O)NCc3ccc(C#N)cc3C(F)(F)F)C2)n1	5%	·	·	3%[57.5 µM]	·
Clc1ccc(CSc2nc3ncccc3[nH]2)cc1	1%	10µM*	?	-3%	3%
CC(C)Cn1c(/C=C/c2ccc(F)cc2)nc2ccccc21	-16%	11µM*	7.9µM*	-16%	-14%
COc1cccc(CNc2ccc(S(=O)(=O)Nc3ncccn3)cc2)c1O	·	·	·	10%	·
O=C(CSc1nc(=O)n(CCN2CCOCC2)c2c1CCC2)Nc1cccc(Cl)c1	-8%	-1%	28%	-4%	-7%
CC(=O)Nc1cccc(-c2csc(Nc3ccc(C)cn3)n2)c1	·	11µM*	·	·	·
CCCSc1ncc(Cl)c(C(=O)N(Cc2cccc(Cl)c2)C2CCS(=O)(=O)C2)n1 (centres undefined)	-21%	20%	1%	15%	i
Cc1ccc(-n2ncc3c(N4CCCCC4)ncnc32)cc1	25%	1.6µM*	6.3µM*	?	-12%
COc1ccc(C)cc1S(=O)(=O)Nc1cccc(-c2ccc(N3CCC(C)CC3)nn2)c1	·	-11%	-10%	·	-6%
CO[C@H]1C=CC=C(C)C(=O)NC2=CC(=O)C(NCCN(C)C)=C(C[C@@H](C)C[C@H](OC)[C@@H](O)[C@@H](C)C=C(C)[C@@H]1OC(N)=O)C2=O	-18%[53.3 µM]	·	·	27µM*	-7%
O=C(c1cc(O)c(O)c(O)c1)c1ccc(O)c(O)c1O	?	·	·	32µM*	·
Cc1ccc(CN2C(=O)C(=O)c3cc(Br)cc(C)c32)cc1	-17%	?	11µM*	-3%	13µM*
CC(C)Oc1ccc(CNC(=O)Cn2nc(N3CCN(c4ccccc4)CC3)ccc2=O)cc1	-4%	-6%	-6%	89µM*	-7%
CN1CCC(CNc2ccc3ncc(-c4cccc(OC(F)(F)F)c4)n3n2)CC1	?	·	·	16µM*	-9%
SMILES	FH mod	p53null 32C tox	p53null 39C kill	NTMT1 inhibitor	OvCa metastasis
CCOc1cc(C(C)(C)C)ccc1C1=NC(C)(c2ccc(Cl)cc2)C(C)(c2ccc(Cl)cc2)N1C(=O)N1CCN(CCCS(C)(=O)=O)CC1 (centres undefined)	?	·	·	0%[57.5 µM]	·
Cc1cccc2sc(NC(=O)[C@@H]3CCCN3C(=O)c3cccs3)nc12	·	·	13%[1.84 µM]	·	·
COc1cc2c(cc1O)CC(O)(CO)C(CO)C2c1ccc(OC2OC(CO)C(O)C(O)C2O)c(OC)c1 (centres undefined)	-1%[53.3 µM]	·	·	-1%[29.8 µM]	·
CC1CCN(S(=O)(=O)c2cc(C(=O)NCc3ccc(N(C)C)cc3)n(C)c2)CC1	-5%	-7%	0%	89µM*	-2%
Cc1ccc(-n2nc(C(=O)N3CCN(c4cccc(C(F)(F)F)c4)CC3)c(=O)n(C)c2=O)cc1	-28%	34%	30%	?	-1%
Cc1ccc(C)c(Nc2nn3c(=O)c4ccc(C(=O)NCCc5ccccc5)cc4nc3s2)c1	-1%	-9%	-16%	-6%	i
CC1=C(C(=O)NCc2ccccc2)C(c2ccccc2Br)N=C(Nc2nc3ccccc3o2)N1 (centres undefined)	·	·	·	-6%[57.5 µM]	·
OC[C@H]1O[C@@H](n2cnc3c(NC4CCCC4)ncnc32)[C@H](O)C1O (some centres undefined)	-2%[53.3 µM]	·	·	·	·
CC1CCN(S(=O)(=O)c2cc(C(=O)NCCc3ccccc3)n(C)c2)CC1	-31%	-6%	11%	-17%	i
Cc1ccccc1-c1nc(CS(=O)(=O)CC(=O)NCc2cccc(Cl)c2)c(C)o1	-1%	-2%	-17%	89µM*	i
CCc1nn(CC(=O)NCc2ccccc2)c(=O)c2cccn12	2%	-7%	25µM*	-3%	4%
Cn1cc(-c2nc(N[C@@H]3CCCC[C@@H]3N)c(F)c3c2C(=O)NC3)cn1	·	·	·	13%[12.6 µM]	·
Clc1ccc2ncc(-c3cccc(NC4CCNC4)n3)n2c1 (centres undefined)	0%	·	·	?	·
O=C(Nc1cccc2nn(-c3ccc(F)cc3)cc12)c1ccccn1	·	·	·	-3%	·
COc1ccc(C)cc1NC(=O)CCS(=O)(=O)c1cc2c3c(c1)CCN3C(=O)CC2	-5%	-1%	4%	45µM*	6%
CCOC(=O)C1CCN(C(=O)C(C)(C)NC(=O)Nc2ccc(C#N)cc2)CC1	·	·	·	4%	·
CCOc1ccc(NC(=O)c2ccccc2O)cc1	·	7.1µM*	7.9µM*	·	·
COc1ccc(-c2cc(C(=O)Oc3ccc(Br)cc3)c3ccccc3n2)cc1	-13%	?	13µM*	-4%	5%

Screens (PubChem BioAssay)
